Potency and outcome data for nine compounds are collected here from PubChem BioAssay (Tox21).

Inconclusive results are not listed. The source made the active and inactive calls. Unless noted, calls come from the whole dose curve; as a rule, active = well fitted curve in the direction sought with a large enough effect in the repeat runs; inconclusive = weak or mixed curves; inactive = no such curve, though single readings can be large; an effect the other way counts as inactive or inconclusive.

Assay [1] can be described thus: qHTS assay to identify small molecule agonists of the vitamin D receptor (VDR) signaling pathway - cell viability counter screen (AID 743224). Note: nearly all actives have a fitted effect of over 50% in size. In outline:
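VDR-bla cells, 4 h after plating, exposed to compounds for 16 h at 37C; viability then read in the same wells as CellTiter-Glo luminescence after 30 min at room temperature, following the bla FRET read.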
A general note: qHTS replaces the single test concentration by a dilution series.

The nature of assay [2]: qHTS assay to identify small molecule antagonists of the vitamin D receptor (VDR) signaling pathway - cell viability counter screen (AID 743225). Note: nearly all actives have a fitted effect of over 50% in size. In outline:
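HEK293T VDR-bla; cpd + 1a,25-(OH)2D3 3 nM final, 16 h 37C/5% CO2; B/G FRET substrate 2 h RT; then CellTiter-Glo 30 min RT, luminescence.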

Assay [3] can be described thus: qHTS assay to identify small molecule agonists of the NFkB signaling pathway - cell viability counter screen (AID 1159515; calls by dose curve; note: nearly all actives have a fitted effect of over 55% in size). The method, boiled down: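 NFkB-bla ME-180 cells, 2,000/well, plated overnight at 37 C; compound added for 5 hr at 37 C. Viability read in the same wells as the bla reporter, by CellTiter-Glo luminescence after 30 min at room temperature.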
Assay [4] can be described thus: qHTS assay to identify small molecule agonists of the endoplasmic reticulum stress response signaling pathway - cell viability counter screen (AID 1159517; calls by dose curve;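 note: HeLa cells carrying an ER stress response element beta-lactamase reporter; nearly all actives have a fitted effect of over 50% in size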). In outline:
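CellTiter-Glo was added to wells already read for beta-lactamase FRET, and luminescence was recorded 30 min later. Cells: ESRE-bla HeLa, 1,500 per well, compound exposure 5 hr at 37 C.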

A short description of assay [5]: qHTS assay to identify small molecule antagonists of the retinoid-related orphan receptor gamma (ROR-gamma) signaling pathway - cell viability counter screen (AID 1159520). Note: nearly all actives have a fitted effect of over 50% in size. The method, boiled down: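 Tet-on ROR gamma CHO cells (1,000/well) were plated 4 hr, given compounds in DMSO for 2 hr at 37 C, then induced with 1 uM final doxycycline for 16 hr. Viability was read as ATP by CellTiter-Glo luminescence after 30 min.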

Assay [6] addresses Nuclear receptor ROR-gamma (Homo sapiens) (UniProt P51449). Briefly: qHTS assay to identify small molecule antagonists of the retinoid-related orphan receptor gamma (ROR-gamma) signaling pathway (AID 1159521). In outline:
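Cells were plated, rested 4 h at 37 C, exposed to compounds for 2 h, then given 1 uM final doxycycline hyclate to induce RORγ expression. After 16 h, ONE-Glo luminescence from the ROR response element reporter was measured.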

The nature of assay [7]: qHTS assay to identify small molecule agonists of the AP-1 signaling pathway - cell viability counter screen (AID 1159525; calls by dose curve; note: nearly all actives have a fitted effect of over 55% in size). The method, boiled down: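 ME-180 AP-1-bla, 2500 cells/well, Opti-MEM + 0.5% dialyzed FBS; overnight 37 °C; cpd 15-pt titration, 5 h 37 °C; CellTiter-Glo 30 min RT; luminescence read; normalised to TOAB and DMSO controls.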
The nature of assay [8]: qHTS assay to identify small molecule agonists of the AP-1 signaling pathway (AID 1159526; calls by dose curve; note: potency is the fitted concentration of half-maximal effect).
The target in assay [9] is Retinoic acid receptor RXR-alpha (Homo sapiens) (UniProt P19793). Description: qHTS assay to identify small molecule agonists of the RXR signaling pathway (AID 1159527; calls by dose curve; note: nearly all actives have a fitted effect of over 35% in size; note: potency is the fitted concentration of half-maximal effect). The method, boiled down:
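Cells plated at 2,000/well, rested 5 hr at 37 C, pin-dosed with DMSO compound solutions, incubated 16 hr, then loaded with B/G FRET substrate for 2 hr at RT before dual-emission fluorescence reading.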

The nature of assay [10]: qHTS assay to identify small molecule agonists of the RXR signaling pathway - cell viability counter screen (AID 1159529). The method, boiled down:
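Steps: seed RXR-alpha-UAS-bla HEK 293T cells in assay medium containing 2% charcoal-stripped FBS; incubate 5 hr; add compounds in DMSO; incubate 16 hr at 37 C; after the bla read, add CellTiter-Glo and read luminescence at 30 min.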

The nature of assay [11]: qHTS assay to identify small molecule antagonists of the retinoid acid receptor (RAR) signaling pathway - cell viability counter screen (AID 1159551). Note: nearly all actives have a fitted effect of over 35% in size. The method, boiled down:
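C3RL4 RARE-luciferase cells, 1,000/well, incubated overnight, then dosed with compound plus 1 uM retinol (final). After 6 hr at 37 C, viability read by CellTiter-Glo ATP luminescence following 30 min at room temperature.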

A short description of assay [12]: qHTS assay to identify small molecule antagonists of the retinoic acid receptor (RAR) signaling pathway (AID 1159552; note: nearly all actives have a fitted effect of over 50% in size). In outline:
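Retinol at 1 uM final stimulated RARE-luciferase expression in C3RL4 cells exposed to test compounds for 6 hr at 37 C. Reduced luminescence, read 30 min after detection reagent, indicated pathway antagonism.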

Assay [13] can be described thus: qHTS assay to identify small molecule agonists of the retinoic acid receptor (RAR) signaling pathway (AID 1159553). The following applies: C3RL4 RARE luciferase reporter, agonist, 6 h; activation: at 73.3 µM (top of the series) unless noted. The method, boiled down:
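C3RL4 RARE-luciferase cells were seeded at 1,000/well and grown overnight at 37 C, then exposed to compounds for 6 hr at 37 C, 5% CO2. Luciferase reagent was added and luminescence was read after 30 min at room temperature.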

Assay [14] can be described thus: qHTS assay to identify small molecule agonists of the endoplasmic reticulum stress response signaling pathway (AID 1159516; active = well fitted activation curve with a large enough effect in the signal ratio in the repeat runs, not every such curve was filed as active; the % refers to the signal ratio). The method, boiled down: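 CellSensor ESRE-bla HeLa cells, 1,500 per well, plated overnight, then exposed to compounds for 5 hr at 37 C. Beta-lactamase reporter read with LiveBLAzer B/G FRET substrate after 2 hr at room temperature, 405 nm excitation, 460 and 530 nm emission.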

Assay [15] is described as follows: qHTS assay to identify small molecule antagonists of the estrogen related receptor (ERR) signaling pathway - cell viability counter screen (AID 1224818). In outline:
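ERR cells, 2,000 per well, compound added after 6 h and incubated 17.5 h at 37 C. Viability read by CellTiter-Fluor fluorescence after a further 30 min at 37 C.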

Assay [16] in a line: qHTS assay to identify small molecule antagonists of the estrogen related receptor signaling pathway with the pleiotropic PPARgamma coactivator (PGC) cell viability counter screen (AID 1224822). In outline:
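PGC/ERR cells rested 6 h, then compound-treated 17.5 h at 37 C. CellTiter-Fluor added for 30 min at 37 C, viability measured by fluorescence intensity.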

Assay [17] can be described thus: qHTS assay to identify small molecule antagonists of the estrogen related receptor (ERR) signaling pathway (AID 1224819). In outline: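 ERR reporter cell line (NTP) plated at 2,000 cells/well, settled 6 h at 37C/5% CO2, then exposed to LOPAC compounds for 18 h at 37C. One-Glo luciferase luminescence read after 30 min at room temperature.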
Assay [18] can be described thus: qHTS assay to identify small molecule agonists of the estrogen related receptor (ERR) signaling pathway (AID 1224820). The method, boiled down:
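Cells: ERR line from NTP, 2,000/well. Pre-incubation 6 h, 37 C/5% CO2. Compound (DMSO) pin transfer, 18 h 37 C. One-Glo, 30 min RT, luminescence.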

Assay [19] has as its system estrogen-related receptor alpha (ERRalpha) with PGC-1alpha coactivator, human. Briefly: qHTS assay to identify small molecule antagonists of the estrogen related receptor signaling pathway with the pleiotropic PPARgamma coactivator (PGC) (AID 1224821; calls by dose curve). The method, boiled down:
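Luminescent read-out (One-Glo, 30 min at room temperature) following 18 h treatment of PGC/ERR cells at 37 C with compounds delivered in DMSO. Cells had settled 6 h at 37 C/5% CO2 before dosing.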

The nature of assay [20]: qHTS assay to identify small molecule agonists of the estrogen related receptor signaling pathway with the pleiotropic PPARgamma coactivator (PGC) (AID 1224823). The method, boiled down: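 Steps: plate PGC/ERR cells at 2,000 cells/well; incubate 6 h, 37 C/5% CO2; pin-transfer compounds (DMSO); incubate 18 h, 37 C; add One-Glo; 30 min RT; read luminescence.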

Sequence of Retinoic acid receptor RXR-alpha (Homo sapiens) (P19793 whole entry, looked up): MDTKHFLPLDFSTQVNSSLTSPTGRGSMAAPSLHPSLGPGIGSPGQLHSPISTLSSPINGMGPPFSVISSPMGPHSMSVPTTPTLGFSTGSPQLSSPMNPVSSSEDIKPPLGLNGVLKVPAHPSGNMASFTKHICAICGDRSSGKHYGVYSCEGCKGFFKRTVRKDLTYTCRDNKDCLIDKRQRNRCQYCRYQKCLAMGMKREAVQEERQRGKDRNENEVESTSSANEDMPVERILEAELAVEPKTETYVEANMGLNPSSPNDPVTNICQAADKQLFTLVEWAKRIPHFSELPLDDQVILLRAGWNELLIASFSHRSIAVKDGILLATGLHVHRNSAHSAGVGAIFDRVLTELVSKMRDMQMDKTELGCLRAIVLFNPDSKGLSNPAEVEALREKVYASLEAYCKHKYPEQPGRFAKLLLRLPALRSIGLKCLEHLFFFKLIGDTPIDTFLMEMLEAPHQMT

As to `CCOC(=O)NNc1ccc(N(CC)CC(C)O)nn1` (centres undefined), the Potency entry in assay [1], in assay [2], in assay [3], in assay [4], in [5] and in assay [6] was “inactive” throughout. The Potency result in [7], in [8], in [9], in assay [10], in [11] and in [12] was “inactive” in each case. The Potency result in [13] was “inactive”.
As to `CCCC1CCC(=O)CC1`, the Potency result in assay [1], in assay [3], in assay [4], in [5], in assay [6] and in assay [7] was “inactive” in each case. Besides, the Potency entry in assay [8], in [9], in assay [10] and in assay [11] was “inactive” in each case.
As to `CC(C)(C)c1csc(-c2cc3cc(OCc4ccccc4CC(=O)O)ccc3o2)n1`, the Potency entry in [3], in assay [14], in assay [12] and in assay [13] was “inactive” in each case.
Regarding `O=c1c(O)c(-c2ccc(O)cc2O)oc2cc(O)cc(O)c12`, the Potency entry in [2], in [3], in assay [4], in assay [5], in assay [6] and in assay [7] was “inactive” each time. For the same compound, the Potency result in assay [8], in assay [9], in [10], in assay [11] and in assay [16] was “inactive” in each case. Moreover, in assay [15], the outcome was inactive.
Regarding `Nc1nc2c(ncn2COCCO)c(=O)[nH]1`, the Potency entry in assay [3], in assay [4], in [5], in assay [6], in assay [7] and in assay [8] was “inactive” each time. For the same compound, the Potency entry in [9], in [10], in [11], in assay [12], in assay [13] and in assay [17] was “inactive” in each case. In addition, the Potency entry in assay [19] and in assay [16] was “inactive” each time. Moreover, the call in assay [15], in [18] and in [20] was inactive.
In the case of `Cc1c(C)c2c(c(C)c1OC(=O)c1cccnc1)CC[C@@](C)(CCC[C@H](C)CCC[C@H](C)CCCC(C)C)O2`, the Potency entry in [3], in [4], in assay [5], in assay [6], in assay [7] and in [8] was “inactive” each time. Besides, the Potency result in [9], in [10], in assay [11] and in assay [13] was “inactive” throughout.
Regarding `CN(C)Cc1ccccc1O`, the Potency entry in assay [1], in assay [2], in assay [3], in assay [4], in assay [5] and in assay [6] was “inactive” each time. Besides, the Potency entry in assay [7], in assay [8], in assay [9], in assay [10], in [11] and in assay [13] was “inactive” throughout.
As to `Nc1nc(N)nc(-c2cc(Cl)ccc2Cl)n1`, the Potency result in assay [1], in [3], in [4], in [5], in assay [6] and in assay [7] was “inactive” throughout. Moreover, the Potency entry in assay [8], in assay [9], in assay [10] and in assay [11] was “inactive” each time.
Take `O=S(=O)(O)c1ccccc1/C=C/c1ccc(-c2ccc(/C=C/c3ccccc3S(=O)(=O)O)cc2)cc1`: the Potency result in assay [1], in [3], in assay [4], in assay [5], in assay [6] and in assay [7] was “inactive” throughout. The Potency result in assay [10], in [11] and in assay [13] was “inactive” in each case. Besides, the Potency in assay [8] is 31.3 µM (active); in assay [9] it was 35.2 µM (active).
